Experimental findings from the supplement of paper PMC7156485 are described below.

± gives the standard deviation of the averaged measurements.
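Note: TDF denotes transformed human dermal fibroblasts of mesenchymal origin.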

This test has as its system HCC1569. As to the kind of experiment: cell number relative to DMSO (% of DMSO); higher = more cells (less growth inhibition / toxicity). As to conditions: concentration: 10 µM; 24 h. An outline of the steps:
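H1.0 nuclear intensity or cell number is stated as percent of the plate control, based on the median of replicates, and HCC1569 values were smoothed for positional effects. These came from HCC1569 and TDF cells treated with compounds at 10 µM for 24 h at 37 °C in triplicate, then fixed in 3.7% formaldehyde and stained with a rabbit anti-H1.0 antibody, an AlexaFluor 647 secondary and DAPI.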
Regarding `CC1(C)OC2CC3C4CC(F)C5=CC(=O)C=CC5(C)C4(F)C(O)CC3(C)C2(C(=O)CO)O1` (stereo unspecified) [Fluocinolone acetonide], the cell number was 101.
The figure for `COC(=O)c1c(-c2cc(OC)c(OC)c(OC)c2)c2ccc(OCc3ccccn3)cc2c(=O)n1-c1ccc(N)cc1.O=S(=O)(O)O` is 100.
`CN(C)C(=O)Nc1cccc(-c2ccc(N(C)C)cc2)c1` [3-(4'-(dimethylamino)-[1,1'-biphenyl]-3-yl)-1,1-dimethylurea]: the cell number was 101.
The figure for `CC(=O)OCC(=O)[C@@]1(O)CC[C@H]2[C@@H]3CCC4=CC(=O)C=C[C@]4(C)[C@H]3[C@@H](O)C[C@@]21C` is 99.3; for `COc1ccc(S(=O)(=O)N(CCO)c2ccccc2CN(C)CC=Cc2ccc(Cl)cc2)cc1` it is 74.4; for `Cn1cc(C2=C(c3cn(CCCSC(=N)N)c4ccccc34)C(=O)NC2=O)c2ccccc21` it is 53.9.
The figure for `OCC1OC(O)C(Cl)C(O)C1O` [2-Chloro-2-deoxy-D-glucose] is 104.
In turn, `CCCCCCCCCCCCCCCCCCCCCC(=O)O` [Docosanoic acid] had a cell number of 101.
The figure for `CCOC(=O)CCNc1cc(N2CCc3ccccc3CC2)nc(-c2ccccn2)n1` is 78.8; for `Br.Br.N=C(N)SCCc1ccc(CCSC(=N)N)cc1` [1,4-PBIT dihydrobromide] it is 96.8; for `NC(=O)c1ccc2[nH]ccc2c1` it is 108.
Turning to `CC12CCc3occc3C1CCC13CC(=O)C(CCC12)C3` (stereo unspecified) [16-Oxocafestol], the cell number was determined as 101.
Consider `O=C1NC(=O)C(c2c[nH]c3ccccc23)=C1c1c[nH]c2ccccc12` [Bisindolylmaleimide IV], for which the cell number was 91.2.
Molecule `Cc1cccc(-c2[nH]c(C(C)(C)C)nc2-c2ccc3c(c2)OCO3)n1.Cl` [TGF-b RI Inhibitor III] came in with a cell number of 96.3.
The figure for `COc1ccc(-c2ccc(N)[n+](CCCC(=O)O)n2)cc1.[Br-]` is 105; for `COc1ccc(C2CC(=O)c3c(O)cc(O)cc3O2)cc1O` (stereo unspecified) [Hesperitine] it is 98.4; for `CC(=O)NC(CSCC=C(C)CCC=C(C)C)C(=O)O` (stereo unspecified) it is 101.
To `Oc1ccc(Cn2cc[nH]c2=S)cc1` [1-(4-Hydroxybenzyl)imidazole-2-thiol] belongs 102; to `Cc1ccc(C(=CCN2CCCC2)c2ccccn2)cc1.Cl` [Trans-triprolidine.HCl], 100.
Consider `Cc1nc2n(c(=O)c1CCN1CCC(c3noc4cc(F)ccc34)CC1)CCCC2` [Risperidone], for which the cell number was determined as 100 ± 3.
`Cl.O=C(CNC(=O)c1cccc(C(F)(F)F)c1)N[C@@H]1CCN(Cc2ccc(Cl)cc2)C1`: the cell number amounted to 89.9.
The figure for `Cl.NCc1c[nH]c(=S)n1[C@H]1CCc2c(F)cc(F)cc2C1` is 99.6; for `CCC1(O)C(=O)OCc2c1cc1n(c2=O)Cc2cc3c(CN(C)C)c(O)ccc3nc2-1.Cl` (stereo unspecified) [Topotecan.HCl] it is 65.7; for `CC(CC(c1ccccc1)c1ccccc1)NC(C)(C)C.Cl` (stereo unspecified) [N-(tert-butyl)-4,4-diphenyl-2-butanamine hydrochloride] it is 97.9.
To `CC(C)(N)c1ccc(-c2nc3ccccc3nc2-c2ccccc2)cc1` belongs 95.6; to `CCCCCC=CC=C1C(=O)C=CC1CC=CCCCC(=O)O` (stereo unspecified) [15d-Prostaglandin J2], 98.9.
`N#CC(=C(N)Sc1ccc(N)cc1)c1ccccc1C(F)(F)F` [MEK1/2 Inhibitor] showed a cell number of 100.
The figure for `C1CCC(C(CC2CCCCN2)C2CCCCC2)CC1.O=C(O)C=CC(=O)O` (stereo unspecified) is 19; for `CCn1c(-c2nonc2N)nc2c(C#CC(C)(C)O)ncc(OCC3CCCNC3)c21` (stereo unspecified) it is 72.9.
To `CC(=O)c1ccc(N2CCOCC2)cc1O` [DNA-PK Inhibitor III] belongs 99.1; to `COc1ccc(C2(C#N)CCC(C(=O)O)CC2)cc1OC1CCCC1` (stereo unspecified), 105; to `CCCCCC=CCC(O)C=CC=CC=CC(O)CCCC(=O)O` [5(S),12(R)-DIHETE all trans], 99.8.
To `Oc1ccc(C=Cc2cc(O)cc(O)c2)cc1` [Resveratrol] belongs 79.2 ± 6.3; to `CCCCCCCCC1OC1CCCCCCCC(=O)O` (stereo unspecified) [Epoxy-oleic acid], 97.7; to `O=c1cc(-c2ccccc2)oc2cc(O)ccc12` [7-Hydroxyflavone], 103.
In the case of `COC1=C2CC(C)=c3c(C(C)=O)c(OC)c(O)c4c3c2c2c(cc(OC)c3c(OC)cc(O)c4c32)C(=O)C1=O` [Hypocrellin B], the cell number amounted to 101.
